# Values joined by “and” are separate entries in the source; they are usually repeats but may differ in a detail not shown here. Equal values may be shown once. About 2,500 (3.4%) of roughly 73,000 compounds were called active. Where a call stands in place of a potency, no number is given. Roughly 7% stayed inconclusive and do not appear here. Calls follow the shape of the dose curve; as a rule, active = well fitted inhibition curve with a large enough effect; inconclusive = small, poorly fitted or top-dose-only effect; inactive = no such curve, though single readings can be large or run the other way. This excerpt belongs to a sample that is enriched for actives. The source holds several records for some structures; these can differ, active in one and inactive in another.
# Biological target: 3-hydroxyacyl-CoA dehydrogenase type-2 (Homo sapiens) (UniProt Q99714)
# Experiment: qHTS Assay for Inhibitors of HADH2 (Hydroxyacyl-Coenzyme A Dehydrogenase, Type II); also: nearly all actives have a fitted effect of over 60% in size
# Details: recombinant HADH2, NADH fluorescence, beta-hydroxybutyryl-CoA; series mostly up to 57.1 µM
# Procedure, shortened: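 E. coli-expressed His-tagged HADH2 tested at 20 nM in alkaline Tris buffer (pH 9.0); oxidation of 90 uM beta-hydroxybutyryl-CoA with 1 mM NAD+ tracked fluorimetrically for 4 min.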
# Potency is read from the fitted curve at half-maximal effect.
# Chain of 3-hydroxyacyl-CoA dehydrogenase type-2 (Homo sapiens) (Q99714 whole entry, looked up): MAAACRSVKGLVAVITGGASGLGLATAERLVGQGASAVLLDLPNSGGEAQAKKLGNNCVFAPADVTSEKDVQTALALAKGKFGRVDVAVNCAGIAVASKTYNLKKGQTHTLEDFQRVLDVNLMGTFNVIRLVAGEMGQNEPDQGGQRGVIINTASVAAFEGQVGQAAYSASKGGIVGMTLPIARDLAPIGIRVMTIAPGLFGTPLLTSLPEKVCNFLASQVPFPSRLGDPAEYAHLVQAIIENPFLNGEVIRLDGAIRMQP
# Chain of 3-hydroxyacyl-CoA dehydrogenase type-2 (Homo sapiens) (Q99714 whole entry, looked up): as above
Structure (SMILES),Potency,"activity change, negative = inhibition"
CC1CCN(C(=O)CSc2ccc3nnc(-c4cccc(F)c4)n3n2)CC1,inactive,–
CC(C)NC[C@H](O)c1ccc2ccccc2c1,inactive,–
COc1ccc(Oc2ncc3nc(-c4ccc(F)cc4)c(=O)n(C)c3n2)cc1,inactive,–
COCCn1c(=O)c(C)nc2cnc(N(C)C)nc21,inactive,–
CS(=O)(=O)Nc1cccc(-c2cncnc2Nc2ccccc2)c1,inactive,–
CC(C)c1cc(CN(C)C)c(O)c(C(C)(C)C)c1,–,-0.755% [at 11.4 µM] (inactive)
COC(=O)[C@@]1(Cc2ccc(OC)cc2)[C@H]2c3cc(C(=O)N4CCCC4)n(Cc4ccc(C(F)(F)F)nc4)c3C[C@H]2CN1C(=O)c1ccccc1,inactive,–
CN1CCCc2cc(C#N)c(=O)[nH]c21,3.16 µM (active),–
Oc1c(Cl)cc(Cl)c(Cl)c1Cc1c(O)c(Cl)cc(Cl)c1Cl,7.94 µM (active),–
Cc1cccc(-n2c(N)cc(=O)nc2SC(C)C(=O)NC2CCCCC2)c1 (stereo unspecified),inactive,–
COc1ccccc1CNc1nc(-c2c(C)noc2C)nc2ccccc12,inactive,–
O=C(O)[C@@H](S)[C@H](S)C(=O)O,1 µM (active),–
CC(=O)Oc1cccc(N2C(=O)C3CC=C(Cl)CC3C2=O)c1 (stereo unspecified),inactive,–
CC(=O)OCC1OC(C#CCCCc2ccccc2)C=CC1OC(C)=O (stereo unspecified),–,-21.4% [at 11.4 µM] (inactive) and -18.3% [at 11.4 µM] (inactive)
COc1cccc(Cn2c(=O)c(CCc3ccccc3)nc3cnc(N(C)C)nc32)c1,inactive,–
COc1ccccc1C(=O)n1nc(-c2ccccc2)nc1N,inactive,–
c1ccc2c(Nc3ccncc3)nc(-c3ccc4c(c3)OCO4)nc2c1,25.1 µM (active),–
Cc1cnc(CNc2ncncc2-c2ccccc2Cl)cn1,inactive,–
COc1cccc(C(=O)c2cc3ccc(O)cc3oc2=O)c1,inactive,–
Cc1nnc(SCc2ccc(C(=O)c3ccc(Cl)cc3)o2)n1-c1ccccc1,inactive,–
N[C@H](C(=O)O)c1ccc(C(=O)O)c(O)c1,31.6 µM (active),–
Cc1cc(N2CCCCC2)nc2ccc(Cc3ccc4nc(N5CCCCC5)cc(C)c4c3)cc12,–,1.3% [at 11.4 µM] (inactive)
O=C(c1cc(C(F)(F)F)cc(C(F)(F)F)c1)N1CCC2(CC1)CN(c1ccncc1)C2,inactive,–
Cn1c(-c2ccco2)nc2cc3ccccc3cc21,31.6 µM (active),–
COc1cccc(-c2nn(C)c3sc(C(=O)N4CCN(c5ccccc5)CC4)cc23)c1,inactive,–
C[C@H](CCC(=O)NCC(=O)O)[C@H]1CC[C@H]2[C@H]3[C@@H](C[C@@H](O)[C@]12C)[C@]1(C)CC[C@H](O)C[C@@H]1C[C@@H]3O,inactive,–

Structure (SMILES),Potency,"activity change, negative = inhibition"
O=S(=O)(O)CCN1CCOCC1,inactive,–
C/C(CCN1CCCCc2nc(C)c(C)cc21)=N\O[C@@H](C)c1cn([C@@H]2COC[C@@H]2O)nn1,–,-2.51% [at 11.4 µM] (inactive)
CCOC(=O)N/N=C1/C[C@@H](O)[C@@H](O)[C@@H]2[C@@H]3C(=O)N(CC)C(=O)[C@H]3CC[C@H]12,–,11.3% [at 11.4 µM] (inactive)
COC(=O)[C@@]1(Cc2ccc(F)cc2)[C@@H]2[C@@H](CC(=O)[C@H]2CC(=O)C(=O)N2CCCC2)CN1C(=O)c1ccccc1,inactive,–
C/C=C/C=C/C(=O)O,inactive,–
Cc1ccc(-n2ncc3c(N4CCN(c5ccc(F)cc5)CC4)ncnc32)c(C)c1,inactive,–
O=C(OCC(COC(=O)c1ccccc1)(COC(=O)c1ccccc1)COC(=O)c1ccccc1)c1ccccc1,inactive,–
O=C1[C@H]2[C@H]3[C@H](O)[C@H](O)C/C(=N/OCc4ccccc4)[C@H]3CC[C@@H]2C(=O)N1Cc1ccccc1,–,-3.88% [at 11.4 µM] (inactive)
COc1ccc(-c2cc3ccc(OCc4nn[nH]n4)cc3oc2=O)cc1,3.16 µM (active),–
COC(=O)[C@H]1C[C@@H]1[C@H](NC(=O)Oc1ccc(F)cc1)c1ccccc1,inactive,–
CCn1c(CNC(=O)c2ccc(OC)c(OC)c2)nnc1SCC(=O)Nc1ccccc1,inactive,–
Cc1ccc(-n2ncc3c2ncn2nc(-c4ccco4)nc32)c(C)c1,inactive,–
COc1ncc2nc(-c3ccc(Cl)cc3)c(=O)n(-c3ccccc3)c2n1,inactive,–
O=C(NCc1ccccn1)c1cc2ccccc2oc1=O,inactive,–
COc1ccc2nccc(C(=O)O)c2c1,inactive,–
O=C(Nc1cccnc1)c1ccc2c(c1)OCO2,inactive,–
Cc1ccnc(N)c1,inactive,–
O=C(NCc1ccccn1)c1c(O)c2c([nH]c1=O)CCCC2,inactive,–
CCOc1ccc(-c2nnc3ccc(SC)nn23)cc1,inactive,–
Cc1ccc(S(=O)(=O)c2c(N)n(C)c3nc4ccccc4nc23)cc1,31.6 µM (active),–
C#CCCCCCCCCCCCCCCCC(=O)O,inactive,–
N#Cc1ccccc1-n1c(N)c(C(=O)N2CCCC2)sc1=S,2.51 µM (active),–
COc1ccc(-c2[nH]nc3c2C(c2ccncc2)C(C#N)=C(N)O3)cc1 (stereo unspecified),inactive,–
N#C/C(=C\c1ccc(O)c(O)c1)C(=O)NCc1ccccc1,inactive and 15.8 µM (active),–
CCN1C(=O)/C(=C2/Sc3ccccc3N2CCCS(=O)(=O)O)SC1=S,20 µM (active),–
O=C(O)CC(C(=O)O)C(CC(=O)O)C(=O)O (stereo unspecified),inactive,–

Structure (SMILES),Potency,"activity change, negative = inhibition"
O=C1NC(=O)[C@@](Cc2ccccc2)(c2cccnc2)N1,–,1.4% [at 11.4 µM] (inactive)
Cc1cccn2c(=O)c3cc(C#N)c(=NC(=O)c4cccnc4)n(CC4CCCO4)c3nc12 (stereo unspecified),25.1 µM (active),–
COc1ccc(N2CCN(C(=O)CSc3ncnc4c3cnn4-c3ccc(OC)cc3)CC2)cc1,inactive,–
Cc1ccc2nc(CC(=O)c3ccc4ccccc4c3)c(=O)[nH]c2c1,–,11.5% [at 11.4 µM] (inactive)
COC(=O)[C@@]1(C)C=C[C@@H](Cc2ccccc2)N1C(C)=O,inactive,–
COc1ccc(N2CCN(C(c3cc4ccc(C)cc4[nH]c3=O)c3nnnn3C3CCCC3)CC2)cc1 (stereo unspecified),inactive,–
Cc1nc2nc(COc3ccccc3)[nH]n2c(=O)c1Cc1ccccc1,inactive,–
COc1ccc(-c2oc3cc(OC)ccc3c2C(=O)c2ccc(C#N)cc2)cc1,inactive,–
Cc1ccc(Br)cc1,inactive,–
Fc1ccc(-c2nnc3sc(-c4ccc5c(c4)OCO5)nn23)cc1,25.1 µM (active),–
CCN1CCCC1CNC(=O)c1cc2c(=O)n(C)c3ccccc3c2n1C (stereo unspecified),31.6 µM (active),–
C#CCC(C(=O)OC)(C(=O)OC)C(C[N+](=O)[O-])c1ccccc1 (stereo unspecified),–,1.44% [at 11.4 µM] (inactive)
CC1=C(C(=O)OCc2ccccc2)C(c2ccc(C(F)(F)F)cc2)NC(=O)N1CCCCCC(=O)O (stereo unspecified),inactive,–
COC(=O)[C@@]1(Cc2ccccc2)[C@H]2c3cc(C(=O)N(C)C)n(CCSCCO)c3C[C@H]2CN1C(=O)c1ccccc1,inactive,–
Cc1ccc(S(=O)(=O)NCc2nc3ccccc3c(=O)n2N)cc1,inactive,–
O=C(O)C1=CCCN(CCON=C(c2ccccc2)c2ccccc2)C1,inactive,–
CCC1=C/C(=C\c2ccc3c(c2)OCO3)C(=O)S1,31.6 µM (active),–
CN1CCN(c2ncc3nc(-c4ccc(Cl)cc4)c(=O)n(-c4ccccc4)c3n2)CC1,inactive,–
COc1ccc(C(=O)n2nc(-c3ccc(C)cc3)nc2N)cc1OC,31.6 µM (active),–
CC(C)C[C@@H](CC(=O)N[C@@H](CCC(=O)O)CC(=O)O)NC(=O)[C@@H]1CCCC[C@H]1NC(=O)C[C@@H](NC(=O)C[C@H](Cc1c[nH]c2ccccc12)NC(=O)[C@@H]1CCCC[C@H]1N)C(C)C,inactive,–
CC(C)N(CCNC(=O)c1ccc(-n2c(=O)c(=O)[nH]c3ccccc32)cc1)C(C)C,inactive,–
COC(=O)N1CCC[C@@]2(CCN(C(=O)NC(C)C)C2)C1,inactive,–
C[C@@H](C(=O)Nc1ccc2ccccc2c1)[C@@H]1C[C@@]1(C)[C@@H](NC(=O)c1cccnc1)c1ccccc1,inactive,–
c1ccc2sc(SCCSc3nc4ccccc4s3)nc2c1,–,16.5% [at 11.4 µM] (inactive)
NC(=O)CSC1=Nc2ccccc2C2=NC(CCC(=O)NCc3ccc(F)cc3)C(=O)N12 (stereo unspecified),31.6 µM (active),–
CCOC(=O)c1cc2ccccc2nc1C,inactive,–

Structure (SMILES),Potency,"activity change, negative = inhibition"
CCOc1c(OC)cc(C2C(C#N)=C(N)Oc3n[nH]c(-c4ccncc4)c32)cc1OC (stereo unspecified),10 µM (active),–
CCN(Cc1ccncc1)C(=O)[C@@H](CO)c1ccccc1,inactive,–
Cc1ccc(OCCCC(=O)N2CCOCC2)c(C)c1,inactive,–
COc1ccc(C(=O)N2CCC[C@@]3(CCN(C(=O)NC(C)C)C3)C2)cc1,inactive,–
c1n[nH]c(NCc2ccc3c(c2)OCO3)n1,inactive,–
O=C(Nc1nc(-c2ccc3c(c2)OCO3)cs1)c1ccncc1,inactive,–
COc1ccc(CC(=O)Nc2ccc(-c3nnc(-c4ccc(C)cc4)o3)cc2)cc1,0.251 µM (active),–
CCC[C@@H]1C[C@@]1(CCC)[C@@H](NC(=O)c1ccccc1)c1ccc(C(=O)OC)cc1,inactive,–
CC(NCCO)C(=O)C12CC3CC(CC(C3)C1)C2 (stereo unspecified),31.6 µM (active),–
Cc1c(O)c(Br)c(C)c(O)c1Br (tested in a mixture with another compound),0.398 µM (active),–
Cc1cccc(-n2ncc3c(N4CCc5ccccc54)ncnc32)c1,3.16 µM (active),–
CCCc1[nH]nc2c1C(c1ccc(OC)c(Cn3nc(C)c(Br)c3C)c1)C(C#N)=C(N)O2 (stereo unspecified),inactive,–
c1ccc2nc(C3=NCCN3)cnc2c1,inactive,–
C[C@@H]1CC[C@H]2[C@H](C)[C@H]3[C@H](C[C@H]4[C@@H]5CC=C6C[C@@H](O)CC[C@@]6(C)[C@@H]5C[C@@H](O)[C@]34C)N2C1,–,-8.91% [at 11.4 µM] (inactive)
CN1CCN(CC(=O)C23CC4CC(CC(C4)C2)C3)CC1,inactive,–
Cn1c(C(=O)N2CCC(C(N)=O)CC2)cc2c(=O)n(C)c3ccccc3c21,inactive,–
CC(C)CC1(C(=O)NCc2ccccn2)C=CCN1C(=O)c1ccccc1 (stereo unspecified),inactive,–
CCc1ccc(NC(=O)CSc2nc3ccccc3c(=O)n2CCN2CCOCC2)cc1,inactive,–
CCOC(=O)c1cc2n(c1C)-c1ccccc1C2=O,inactive,–
O=C(c1ccco1)N1CCC2(CC1)CCN(c1ncccn1)CC2,inactive,–
CCCCCCc1ccc(O)cc1O,inactive,–
Cn1c(=S)c2[nH]c(SCCCc3ccccc3)nc2n(C)c1=O,–,7.85% [at 11.4 µM] (inactive)
COc1ccc(-n2c(C)nc3c(cnn3-c3ccccc3)c2=O)cc1,inactive,–

# — PubChem BioAssay AID886 (National Center for Advancing Translational Sciences (NCATS), 2007)
